The entries come from a sample that favours hits as a whole.
ALOX15B inhib = inhibitors of human 15-lipoxygenase 2 (ALOX15B); O15296; purified 15hLO-2, xylenol orange hydroperoxide absorbance; 0.56% of 110,000 active; Potency, µM (top dose mostly 57.1 µM), hits mostly inhibitors; note: nearly all actives have a fitted effect of over 60% in size
Target sequence (O15296 whole entry, looked up): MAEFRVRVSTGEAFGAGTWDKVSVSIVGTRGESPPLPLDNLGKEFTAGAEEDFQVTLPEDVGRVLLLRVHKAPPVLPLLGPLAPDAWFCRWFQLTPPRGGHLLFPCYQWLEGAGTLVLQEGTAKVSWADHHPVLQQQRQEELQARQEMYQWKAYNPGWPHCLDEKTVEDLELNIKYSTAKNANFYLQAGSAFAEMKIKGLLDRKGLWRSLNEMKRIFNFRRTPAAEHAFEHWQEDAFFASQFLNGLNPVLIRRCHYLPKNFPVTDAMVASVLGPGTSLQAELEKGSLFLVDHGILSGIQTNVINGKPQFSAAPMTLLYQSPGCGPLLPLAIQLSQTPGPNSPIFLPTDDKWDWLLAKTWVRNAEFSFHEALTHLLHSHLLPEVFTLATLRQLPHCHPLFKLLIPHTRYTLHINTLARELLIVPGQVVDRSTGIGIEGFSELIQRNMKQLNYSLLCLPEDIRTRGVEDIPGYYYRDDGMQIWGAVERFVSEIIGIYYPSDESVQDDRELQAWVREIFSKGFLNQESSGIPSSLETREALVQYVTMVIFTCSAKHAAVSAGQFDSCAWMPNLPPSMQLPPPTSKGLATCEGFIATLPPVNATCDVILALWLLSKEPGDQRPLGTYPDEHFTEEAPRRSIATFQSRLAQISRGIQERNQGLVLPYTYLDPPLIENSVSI
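Screening format was qHTS against 50 nM purified 15hLO-2 in Hepes pH 7.5 with detergent. Activity follows hydroperoxide formation from 45 uM arachidonic acid, measured as 573:405 nm absorbance ratio of the ferric-xylenol orange complex.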
ALOX12 inhib = blocks human 12-lipoxygenase activity. P18054. purified 12-hLO, xylenol orange hydroperoxide absorbance. Potency, µM (highest dose often 57.1 µM), actives largely listed as inhibitors. 0.12% of 150,000 active. AID 1452; note: nearly all actives have a fitted effect of over 55% in size
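Hydroperoxide output read as Fe(III)-xylenol orange absorbance, 573-to-405 nm ratio, after 30 min reaction with 40 uM arachidonic acid. Enzyme: 150 nM purified human 12hLO, 15 min compound preincubation; 25 mM Hepes pH 7.0, room temperature.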
Numbers stand for hits; . = inactive; ? = inconclusive; / = no result given; [ ] = another dose, or the depositor's remark. Calls come from the whole dose curve; as a rule, active = well fitted curve in the direction sought with a large enough effect; inconclusive = small, poorly fitted or top-dose-only effect, or another doubt; inactive = no such curve, though single readings can be large; an effect the other way counts as inactive or inconclusive.

SMILES | ALOX15B inhib | ALOX12 inhib
CN1CSC2=C(C#N)C(c3cccc(OCc4ccccc4)c3)CC(=O)N2C1 (stereo not given) | ? | .
Oc1cc(O)cc(/C=C\c2ccc(O)c(O)c2)c1 | 3.2µM | ?
S=C(NCc1ccco1)Nc1ccc(Cl)c(Cl)c1 | ? | 18µM
CCC(=O)NC(c1cccs1)c1cc([N+](=O)[O-])c2cccnc2c1O (stereo not given) | / | 2.8µM
Cc1ccc(C(=O)O[C@@H](C(=O)O)[C@@H](OC(=O)c2ccc(C)cc2)C(=O)O)cc1 (tested in a mixture with another compound) | . | .
CCc1ccc(N2CSC3=C(C#N)C(c4cccs4)CC(=O)N3C2)cc1 (stereo not given) | 20µM | ?
N#C/C(=C\c1ccc(O)c(O)c1)C(=O)OCCc1cccs1 | 13µM | ?
CCCCS(=O)(=O)N1C2=NC(C(=O)OC)=C(C(=O)OC)[C@@H]3Nc4ccccc4[C@]23C[C@H]1C(=O)OC | / | .[11.4 µM]
Cc1ccc(-c2nnc(N3CCCCC3)c3ccccc23)cc1S(=O)(=O)N1CCN(C)CC1 | . | .
CCNc1ncc2nc(-c3cccs3)c(=O)n(Cc3ccc(F)cc3)c2n1 | . | /
CCCCCCc1cc2cc(-c3nnc(-c4ccccc4OC)o3)c(=O)oc2cc1O | ? | .
COc1ccccc1/C=C\C=N\n1c(C2CCCCC2)n[nH]c1=S | 12.6µM | .
O=C1NC2(CCCCC2)C(=O)N1c1ccccc1 | . | .
[C-]#[N+]/C(C#N)=C\c1cc(C(C)(C)C)c(O)c(C(C)(C)C)c1 | . | .
COc1ccc(N2CSC3=C(C#N)C(c4cc(OC)c(OC)cc4OC)CC(=O)N3C2)c(OC)c1 (stereo not given) | ? | .
CC[n+]1c(/C=C2/C=C(C)CC(C)(C)C2)sc2ccc(OC)cc21 | 25µM | .
N#Cc1cccc(NC(=O)CSc2ccc3c4c(cccc24)C(=O)c2ccccc2-3)c1 | 13µM | .
CCCCc1cc2c(cn1)=C(OC(=O)c1cccs1)C(C)(OC(=O)CC)C(=O)C=2 (stereo not given) | / | .[11.4 µM]
COc1ccccc1/C=C/C=N/n1c(-c2ccc(C)cc2)n[nH]c1=S | / | .
Cc1ccccc1NC(=S)NCc1ccc2[nH]c3c(c2c1)CCCC3 | / | 14.1µM
S=C(NCCc1ccccc1)NC1CCCCCC1 | 25.1µM | ?
O=C1/C(=C\c2ccc(-c3ccccc3[N+](=O)[O-])o2)C(c2ccccc2)=NN1c1ccccc1 | / | .
COc1ccccc1-c1nccc(NCc2cccs2)n1 | . | /
CCOc1ccccc1N1CSC2=C(C#N)C(c3c(OC)ccc4ccccc34)CC(=O)N2C1 (stereo not given) | 10µM | ?
Oc1ccccc1NCC(O)Cn1ccc2ccccc21 (stereo not given) | 12.6µM | .
SMILES | ALOX15B inhib | ALOX12 inhib
COc1cc(/C=C2\SC(=S)N(Nc3ccccc3)C2=O)ccc1O | / | .
C[C@H]1Cc2c(COc3ccccc3)nc3c(c2CO1)CN(C(=O)C1CCCCC1)CC3 | / | .[11.4 µM]
O=C(NC(=S)NCCc1ccccc1)c1ccccc1 | 12.6µM | 17.8µM
Cc1ccc(NC(=O)CN2C(=O)S/C(=C/c3ccc(-c4cc(C(=O)O)ccc4C)o3)C2=O)cc1C | 20µM | .
Cc1cc(/C=N/NC(=O)Cn2c3ccccc3c(=O)c3ccccc32)c(C)n1-c1ccccc1 | 4µM | .
CCOC(=O)c1sc(N)c(C(=O)Nc2ccc(C)cc2C)c1C | / | .
CCOC(=O)c1ccc(N2CSC3=C(C#N)C(c4cccs4)CC(=O)N3C2)cc1 (stereo not given) | . | .
CN1c2ccccc2N(C)C1(C)c1cccc2ccccc12 | / | .
CCOc1ccccc1NC(=S)Nc1ncccc1C | / | 20µM
Cc1ccc(N2C(N)=C(C#N)C(c3cccs3)C3=C2CC(C)(C)CC3=O)cc1 (stereo not given) | . | .
Nc1nc(Cl)nc2c1ncn2[C@@H]1O[C@@H](CO)[C@@H](O)[C@H]1O | . | .
Oc1ccccc1C(Sc1nc2ccccc2s1)Sc1nc2ccccc2s1 | ? | .[11.4 µM]
CC[n+]1c(/C=C2\C=C(C)CC(C)C2)sc2ccccc21 (stereo not given) | ? | .
COc1ccc(N2CSC3=C(C#N)C(c4cccs4)CC(=O)N3C2)cc1 (stereo not given) | 20µM | ?
NS(=O)(=O)c1ccc(S(=O)(=O)N2CCCC2)cc1 | . | .
N#Cc1c(N)n[nH]c1-c1cc2c([nH]1)CCCC2 | / | .
O=C(/C=C1\NC2(CCCC2)Cc2ccccc21)C(=O)N/N=C/c1ccc(O)c(O)c1 | / | 0.89µM
Cc1ccc(S(=O)(=O)c2c(N)n(/N=C/c3ccco3)c3nc4ccccc4nc23)cc1 | . | .
Cc1ccc(S(=O)(=O)c2c(N)n(/N=C/c3ccco3)c3nc4ccccc4nc23)cc1C | 13µM | ?
CCOC(=O)/C(C#N)=C/c1ccc(OC(=O)c2ccco2)c(OCC)c1 | / | .
N#Cc1cc(Oc2cccc3cccnc23)c(-n2nnc3ccccc32)cc1C#N | ? | 10µM
CC(=O)c1cc2c(cc1O)OC(C)(C)C=C2 | . | .
O=C1/C(=C\c2ccco2)SC(=S)N1c1ccccc1 | / | .
CCCCc1nc2c(c3c1C[C@H](C)OC3)CN(C(=O)N[C@@H](C)c1ccccc1)CC2 | / | .[11.4 µM]
COC(=O)c1ccc2c(c1)SC1=C(CCCC1=O)N2 | ? | .
SMILES | ALOX15B inhib | ALOX12 inhib
CN1/C(=C\C(=S)NC(=O)c2ccc([N+](=O)[O-])cc2)C(C)(C)c2ccccc21 | / | .
O=C(CCc1ccccc1)NNC(=S)NC(=O)c1ccccc1 | . | .
Cc1ccc(-c2cc(-c3ccc(C)o3)nc(N)c2C#N)cc1 | ? | 15.8µM
O=c1c2ccccc2sn1-c1ccccc1 | 1.26µM | 12.6µM
C[C@H]1Cc2c(-c3ccccc3)nc3c(c2CO1)CN(C(=O)NCc1ccco1)CC3 | / | .[11.4 µM]
O=C(c1[nH]o[n+](=O)c1C(=O)c1csc2ccccc12)c1csc2ccccc12 | .[11.4 µM] | .[11.4 µM]
O=C(O)c1ccncc1.O=C(O)c1ccncc1.[Cl][Pt]([Cl])([Cl])[Cl] | .[11.4 µM] | .[11.4 µM]
O=C(NC1CCN(Cc2ccccc2)C1)c1ccc(Cc2nc3ccccc3[nH]2)cc1 (stereo not given) | / | .
O=C1C(=O)N(Cc2cccc([N+](=O)[O-])c2)c2ccccc21 | / | .
Cc1ccc(-c2c(C#N)c(N)nc3c2CCCCC3)o1 | . | .
CCOc1ccccc1NC(=S)Nc1ccccc1F | .[11.4 µM] | .
C[C@H]1Cc2c(COc3ccccc3)nc3c(c2CO1)CN(S(=O)(=O)c1ccc(C#N)cc1)CC3 | / | .[11.4 µM]
c1ccc(-c2nc(-c3cccc4ccccc34)c(Nc3ccc4ccccc4c3)o2)cc1 | / | .
Cc1ccc(S(=O)(=O)N(CC(=O)O)c2cccc(Cl)c2)cc1 | / | .
c1ccc(-n2nnnc2Oc2cccc3cccnc23)cc1 | . | .
Cc1ccc(N2CSC3=C(C#N)C(c4cccs4)CC(=O)N3C2)cc1 (stereo not given) | 13µM | .
O=C1CSC2=NCN(c3ccc4c(c3)OCO4)CN12 | . | .
Nc1cc(-c2ccccc2)ccc1O | 13µM | ?
CCCOc1ccc(C2NC(=S)NC(c3ccccc3)=C2C(=O)Nc2ccc(C)cc2)cc1OC (stereo not given) | / | 14µM
Oc1c(Cl)cc(Cl)cc1C(C#Cc1ccccc1)N1CCOCC1 (stereo not given) | .[11.4 µM] | .
Cc1ccc(/C(C#N)=C\c2ccc(N3CCOCC3)o2)cc1 | 13µM | .
C[C@](O)(c1ccccc1)c1nccc2ccccc12 | .[11.4 µM] | .[11.4 µM]
